PLK1 PBD inh – blocks phosphopeptide binding to human PLK1 polo-box domain; Plk1 PBD binding of FITC phosphopeptide, fluorescence polarization; Potency, µM, without a hit: max response, negative = inhibition, usual class: inhibitors; 360,000 tested, 2.8% active; AID 720504; also: series mostly up to about 57 µM; % is scaled to controls: 0 for no effect and ±100 for the full control effect; nearly all actives have a fitted effect of over 65% in size
VDR inh – vitamin D3 receptor (human) inhibition; 400,000 tested, 0.93% active; Potency, µM, without a hit: max response, negative = inhibition, hits mostly inhibitors; P11473; VDR-SRC2-3 peptide fluorescence polarization, 2 h; AID 504847; also: % is scaled to controls: 0 for no effect and ±100 for the full control effect
Target sequence (P11473 whole entry, looked up): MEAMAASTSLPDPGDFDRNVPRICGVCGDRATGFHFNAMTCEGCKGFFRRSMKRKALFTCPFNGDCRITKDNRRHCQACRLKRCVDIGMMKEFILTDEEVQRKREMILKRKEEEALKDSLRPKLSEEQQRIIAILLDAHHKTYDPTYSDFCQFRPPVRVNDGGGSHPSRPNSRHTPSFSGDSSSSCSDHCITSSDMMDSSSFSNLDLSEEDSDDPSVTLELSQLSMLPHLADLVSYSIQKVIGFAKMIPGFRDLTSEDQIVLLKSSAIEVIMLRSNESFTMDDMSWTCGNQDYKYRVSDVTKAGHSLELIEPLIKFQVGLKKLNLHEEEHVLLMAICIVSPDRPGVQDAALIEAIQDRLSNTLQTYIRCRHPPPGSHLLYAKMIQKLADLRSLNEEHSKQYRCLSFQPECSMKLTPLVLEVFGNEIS
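VDR–SRC2-3 interaction, FP format. Cmpds 23 nl via pintool, brief spin, 2 h ambient incubation.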
BRCA1 expr act – BRCA1 expression activation | MCF7-BRCA1-FFLuc reporter, luminescence, 48 h; response scale: scaled: vehicle 0%, 10 µM genistein 100% | Potency, µM (highest dose often 46.1 µM), inactives show top-dose activation, actives largely listed as activators | 380,000 tested, 1.1% active; also: nearly all actives have a fitted effect of over 80% in size
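Using MCF7 cells harboring a BRCA1 firefly luciferase reporter, plated 2 h before compound pinning, the screen measured luminescence after 48 h incubation. Responses were normalized to DMSO and 10 microM genistein, then fitted for concentration-effect.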
Tb PFK inh – blocks T. brucei phosphofructokinase; O15648; T. brucei PFK, ADP-Glo luminescence; Potency, µM (highest dose often 57.5 µM), for inactives: at the highest dose activity, negative = inhibition, hits mostly inhibitors; 330,000 tested, 0.17% active; AID 485367;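 also: 0% = uninhibited 1x PFK enzyme wells and -100% = no-enzyme wells; nearly all actives have a fitted effect of over 60% in size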
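In TEA buffer at pH 8.0 with 5 mM MgCl2, enzyme (1.25 nM) converted F6P (0.5 mM) and ATP (0.1 mM) for 45 min at room temperature. ADP product was read by luciferase luminescence.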
Starred values were filed as active, the others as inactive; ? = inconclusive; / = no result given; ! = repeats disagree. Sampled rows, rich in hits. Any-hit rate of the full collection: about 3.9%. Calls follow the shape of the dose curve; as a rule, active = well fitted curve in the direction sought with a large enough effect; inconclusive = small, poorly fitted or top-dose-only effect, or another doubt; inactive = no such curve, though single readings can be large; an effect the other way counts as inactive or inconclusive. Potency is read from the fitted curve at half-maximal effect.

SMILES | PLK1 PBD inh | VDR inh | BRCA1 expr act | Tb PFK inh
CCNc1ncc2nc(C)c(=O)n(Cc3cccs3)c2n1 | / | -1% | / | /
CCCn1nnc2ccccc2c1=O | -8% | -12% | 8% | -1%
Cc1ccc(NS(=O)(=O)c2ccc3[nH]c(=O)oc3c2)c(C)c1 | 30µM* | ? | 0% | 2%
CS(=O)(=O)N1CCC(C(=O)N2CCN(c3ccccc3F)CC2)CC1 | 19µM* | ? | 13% | -2%
COc1ccc2nc(-c3cccc(N)c3)[nH]c2c1 | -4% | -4% | 36% | 2%
CC(=O)Nc1ccc(SCC(=O)N(C)CC(=O)Nc2ccccc2Cl)cc1 | 7.5µM* | 79µM* | -6% | -12%
Cc1cc(C)c(NC(=O)CCn2c(=O)c3cccn3c3cccnc32)c(C)c1 | / | 10% | / | /
CC1(C)CC(=O)C(Sc2ccccc2C(=O)O)=C(O)C1 | -18% | -18% | -14% | 0%
O=C(OCc1ccccc1)c1cccnc1 | / | -4% | / | /
CC(C)Cn1nnnc1S(=O)(=O)Cc1cccc(C#N)c1 | / | 8% | / | /
N#Cc1cn(CC(=O)N2CCCc3ccccc32)c2ccccc12 | -1% | 16% | -4% | -8%
CC1Cc2ccccc2N1c1ncnc2c1nnn2Cc1ccccc1Cl (centres undefined) | 27µM* | 2% | -19% | -5%
COC(=O)c1cc(=O)nc(NN=C2CCCCC2)s1 | -5% | / | 0% | /
Nc1ccc(/C=C/c2ccnc3ccccc23)cc1 | / | / | 31% | /
CCCCC(=O)Nc1nnc(/C=C/c2ccc(OC)cc2)s1 | -7% | 2% | ? | ?
COc1cc(/C=N/NC(=O)c2cc(-c3ccco3)nc3ccccc23)cc(OC)c1O | -26% | -1% | -11% | 1%
CNc1ccc2ncc(-c3ccccc3NC(C)=O)n2n1 | -6% | / | -1% | /
Cn1c(COc2ccccc2)nnc1SCC(=O)Nc1nnc(C2CC2)s1 | 30µM* | -17% | 13% | /
CC1C(=O)N(Cc2cn(CCC3OCCO3)nn2)CCS(=O)(=O)N1Cc1ccc(-c2ccc(F)cc2)cc1 (centres undefined) | 5.3µM* | / | -8% | /
NS(=O)(=O)c1ccc(NC(=S)NCc2ccc3c(c2)OCO3)cc1 | 21µM* | 0% | -25% | -25%
O=C(Nc1cccc(F)c1)N1CCCC2(CCN(C(=O)c3ccncc3)CC2)C1 | / | 0% | / | /
CCOc1ccc(NC(=O)CSc2nc3c(c(=O)[nH]2)CCCC3)cc1 | / | 12% | / | /
CCCCC(=O)/C=C/n1c(=S)oc2ccccc21 | ? | 13µM* | -61% | -2%
COc1ccc(Cl)cc1S(=O)(=O)N1CCN(Cc2cccc(F)c2)CC1 | / | 14% | / | /
CSC1=C(C#N)C(=O)NC(c2ccccc2O)S1 (centres undefined) | 2.1µM* | -15% | 0% | -3%
SMILES | PLK1 PBD inh | VDR inh | BRCA1 expr act | Tb PFK inh
CCc1cccc(CC)c1NC(=O)CCCSc1nc2ccccc2s1 | 1% | -11% | -45% | -2%
CCOC(=O)c1c(NC(=O)c2cccs2)sc(C(=O)N(C)C)c1C | 24µM* | ? | -29% | -10%
Cc1ccc(C(=O)NN2C(=O)c3ccc(S(=O)(=O)c4ccc(C(=O)O)cc4)cc3C2=O)cc1 | 21µM* | 40µM* | -1% | 1%
Cc1nc(CC(=O)Nc2nc(-c3ccccc3)cs2)cs1 | -8% | 6% | 11µM* | 3%
Cc1cccc(-c2nsc(SCC(=O)Nc3cc(C)on3)n2)c1 | ? | 10% | 24% | -3%
Cc1ccc2oc(C(=O)N(C)Cc3ccon3)c(C)c2c1 | -11% | 5% | 8.9µM* | -5%
O=C(NNCc1ccccc1)c1ccccn1 | -2% | 1% | 1.1µM* | /
N#C/C(=C\c1ccc(-c2ccc(C(=O)O)cc2)o1)C(=O)Nc1ccccc1C(=O)O | / | -9% | / | /
O=C(c1ccccc1)c1cc2cc(Cl)ccc2[nH]1 | 0% | -2% | 10µM* | 1%
Cc1nn(-c2ccc(F)cc2)c(-n2cccc2)c1C(=O)N1CCN(c2ccc(F)cc2)CC1 | / | 13% | 0% | /
CCCCC(=O)Nc1ccc(C2C(=O)c3ccccc3C2=O)cc1 | 2% | 20% | 4µM* | /
O=C1CSc2ccc(S(=O)(=O)N3CCN(c4ccccc4)CC3)cc2N1 | -1% | -5% | -3% | -19%
CCOc1ccc(CC(=O)Nc2sc(Cc3ccccc3)cc2C(N)=O)cc1OCC | 17µM* | ? | 5% | -8%
O=C1C(Cl)=C(N2CCCCC2)C(=O)C(Cl)=C1c1cnc(N2CCCCC2)s1 | 7.5µM* | ? | -54% | -4%
Cc1ccc(/C=N/Nc2ccnc3cc(Cl)ccc23)c(C)c1 | 27µM* | -12% | -91% | -1%
CCn1cc([N+](=O)[O-])c(C(=O)Nc2ccc3c(c2)OCCO3)n1 | -5% | 6% | 5µM* | -4%
CCn1nc(-c2ccccc2C)nc2c(=O)n(C)c(=O)nc1-2 | / | ? | -78% | /
O=C(CSc1ccccc1)NCc1ccc2c(c1)CCN2C(=O)c1ccc(Cl)cc1 | / | 19% | / | /
CCC(C(=O)Nc1nc(C)cs1)c1ccccc1 (centres undefined) | 27µM* | ? | 0% | 20%
Cc1ccc(NC(=O)Cn2c(O)c(N=NS(=O)(=O)c3ccc(C)cc3)c3ccccc32)cc1 | 27µM* | ? | -23% | 1%
CCc1ccc(NC(=O)C(CC)n2c(=O)c(-c3ccccc3NC(C)=O)nc3ccccc32)cc1 (centres undefined) | / | 3% | / | /
O=[N+]([O-])c1ccccc1SN(Cc1ccccc1)c1ccccn1 | 12µM* | -8% | 1% | ?
CCC(NC(=O)CCl)c1ccc(C)cc1 (centres undefined) | 30µM* | -19% | 10% | 1%
C[C@H](CO)N1C[C@H](C)[C@@H](CN(C)C(=O)c2ccccc2)OCc2cnnn2CCCC1=O | -4% | / | 8% | /
O=C(Nc1ccc2c(c1)OC1(CCCC1)O2)C1CC1 | 27µM* | -11% | 84% | -4%
SMILES | PLK1 PBD inh | VDR inh | BRCA1 expr act | Tb PFK inh
Cc1ccc(-n2c(N)c(-c3nc4ccccc4n3C)sc2=S)cc1 | 5.3µM* | ? | -10% | -7%
Oc1ccc(C(=S)N2CCCC2)cc1 | 24µM* | ? | -3% | -12%
COc1cccc(-n2c(SCC(N)=O)nc3c(oc4ccccc43)c2=O)c1 | / | 2% | -16% | /
CCC(C(=O)Nc1cc(Cl)ccc1OC)n1nc(-c2ccccc2)ccc1=O (centres undefined) | / | -11% | -50% | /
CC(C)c1ccc(C(=O)Nc2ccc(-c3nc4ccccc4s3)c(Cl)c2)cc1 | / | 0% | / | /
CCC(C(=O)NC(C)(C)C)n1c(-c2cccc(NC(C)=O)c2)nc2ccccc21 (centres undefined) | -10% | / | / | /
CCOCCc1nn2c(=O)cc(COC(=O)c3ccccc3NC(=O)c3cccs3)nc2s1 | / | -2% | / | /
Nc1ccc(/C=C/c2nccc3ccccc23)cc1 | / | / | -40% | /
COc1ccc(C(=O)NNC(=O)c2ccccn2)cc1 | 2% | -13% | ? | 15µM*
